Screening results deposited in PubChem by National Center for Advancing Translational Sciences (NCATS).
LASV entry inh = inhibitors of Lassa virus binding or cell entry | hit rate 1.2% among 300,000 | Lassa virus pseudotype entry inhibition, cell reporter | Potency, µM (series often up to 37.9 µM), usual class: inhibitors; calls by dose curve; tested in HEK293 cells; also: nearly all actives have a fitted effect of over 50% in size
HCMV inh = human cytomegalovirus inhibition | activity change, negative = inhibition, % at 57.5 µM | hit rate 4.5% among 410,000 | HFF cells, HCMV-luciferase reporter, 72 h; stronger effect = lower value; in the data active = activity change below about -60%; inconclusive = no clear call, values can overlap the other calls; inactive = above about -39%
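Luciferase read-out from HCMV-luciferase-infected HFFs (MOI 1 PFU/cell) 72 h post infection at 37C; compounds added after 16 h cell attachment; activity normalized between buffer-only basal and Salinomycin (10uM) inhibitor controls.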
Pf growth 48h = inhibits P. falciparum growth in the first generation, 48 h | Potency, µM (doses to about 28.7 µM), usual class: inhibitors | P. falciparum luciferase growth in erythrocytes, 48 h | hit rate 5.9% among 310,000
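First compound was added to culture medium, then infected red cells at 0.1% parasitemia and 2% hematocrit (final). After incubation at 37 C under 5% CO2, luciferase detection reagent was dispensed and light output recorded.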
Marburg entry inh = blocks Marburg virus binding to or entry into cells; Marburg virus pseudotyped entry inhibition, cell reporter; Potency, µM (doses to about 37.8 µM), most hits filed as inhibitors; hit rate 1.8% among 300,000; AID 540276; calls by dose curve; tested in HEK293 cells
HCV inhibitor = HCV inhibition | Huh7.5.1 HCVcc-Cre infection, luciferase reporter, 44 h | Potency, µM (series often up to 41.8 µM), usual class: inhibitors | hit rate 3.4% among 340,000
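After 44 h co-culture of compound, cells and HCVcc-Cre (~0.5 moi), substrate is added for 15 min at room temperature and luciferase measured over 15 sec. Cells were seeded at 1,000/well and pre-cultured 4 h.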
Pf growth 96h = inhibits malaria parasite growth, 96 h; hit rate 6.9% among 320,000; AID 504834; Potency, µM (doses to about 28.7 µM), usual class: inhibitors; P. falciparum luciferase reporter growth, 96 h
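Cell-based qHTS: luciferase-tagged P. falciparum in erythrocytes (2% hematocrit, 0.05% parasitemia final) incubated with compounds for 96 hours, 37 C, 5% CO2; luciferase detection reagent then added and luminescence measured.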
A number is an active result; . = inactive; ? = inconclusive; / = no result given; [ ] = dose if it differs, or a comment. An excerpt weighted towards active compounds, which were near 14% of everything screened. Unless noted, calls follow the shape of the dose curve; as a rule, active = well fitted inhibition curve with a large enough effect; inconclusive = small, poorly fitted or top-dose-only effect, or another doubt; inactive = no such curve, though single readings can be large or run the other way.

SMILES	LASV entry inh	HCMV inh	Pf growth 48h	Marburg entry inh	HCV inhibitor	Pf growth 96h
Cc1cc(C)nc(SCc2nnc(SCC(=O)N3CCCc4ccccc43)o2)n1	.	.	.	.	?	1.47µM
CC1CCN(Cc2nnnn2CCCC(=O)NCCN2CCOCC2)CC1	.	.	.	.	.	.
Cc1c(Cl)cccc1-c1ccc(CNCCSc2nnnn2-c2ccccc2)o1	.	.	/	.	/	/
O=[N+]([O-])c1cccc(-c2nnc3ccccn23)c1	/	/	.	/	.	?
CCOC(=O)C(C)NC(=O)c1cc2c(=O)[nH]c3ccc(C)cc3c2s1 (stereo not drawn)	/	.	/	?	/	/
COc1ccc(CNC(=O)c2ccc3nc(CCc4ccccc4)oc3c2)c(OC)c1	?	.	/	/	/	/
Cc1cc(C)n2nc(SCC(=O)Nc3ccc(F)cc3[N+](=O)[O-])nc2n1	.	.	/	.	.	/
CC(C)CNC(=O)C(=O)Nc1c2c(nn1-c1ccccc1)CS(=O)(=O)C2	.	.	/	/	/	/
O=C(Nc1ccc(Cl)cc1)c1csc([C@@H]2O[C@H](CO)[C@@H](O)[C@H]2O)n1	/	.	/	/	/	/
COc1cccc(C(=O)Nc2ccc(NC(=O)C(C)(C)C)cn2)c1	7.1µM	.	.	13µM	?	?
CCN(CC)CCN(Cc1cc2cc(C)ccc2[nH]c1=O)C(=S)Nc1ccccc1	.	-69	?	?	?	.
Cc1cc(Cl)ccc1OCC(=O)NC1CCCC1	.	-74	/	?	?	?
ClCCN1CCN(c2ccnc3cc(Cl)ccc23)CC1	/	.	0.83µM	/	.	0.83µM
CC(=O)Oc1ccc2ccccc2c1C(NC(=O)Cc1ccccc1)c1ccccc1 (stereo not drawn)	?	.	4.1µM	?	?	?
CC(C)C[C@H]1CN([C@@H](Cc2ccc(O)cc2)CN2CCC[C@@H]2CN2C(=S)NC[C@@H]2Cc2ccccc2)C(=S)N1CC1CCCCC1	/	.	/	/	/	/
CCOC(=O)c1cnc2ccc(OCC)cc2c1NCc1ccccc1OC	8.9µM	-70	12µM	?	7.1µM	.
Cc1nc2ccn(Cc3ccco3)c(=O)c2cc1C(=O)NCc1ccc(F)cc1	?	.	/	/	/	/
COC(=O)[C@@]1(Cc2ccc(OC)cc2)[C@@H]2C(=CC(=O)[C@H]2CC(=O)C(=O)N2CCCC2)CN1C(=O)c1ccccc1	?	/	10µM	?	.	?
CN(Cc1cc(Cl)cc(Cl)c1)[C@H]1C[C@H]2c3[nH]c4ccccc4c3CCN2C(=O)[C@H]1CO	/	.	/	/	/	/
Cc1ccc(-c2nc(C)c(CCNS(=O)(=O)c3ccccc3F)s2)cc1	.	.	/	/	/	/
COc1ccc(-c2csc(NC(=O)c3ccccc3NS(=O)(=O)c3ccc(F)c(F)c3)n2)cc1	3.7µM	-100	1.9µM	2.3µM	2.8µM	?
O=C(Nc1ccc(-c2nc3cccnc3s2)cc1)c1ccc(Br)o1	/	-91.0	?	/	11.2µM	?
Cc1ccc(Nc2nc(N)c3ccccc3n2)cc1Cl	/	.	?	/	.	.
C[C@]12C[C@@](C)(C=C1C=Cc1ccccc1)C(=O)C[C@H]2c1ccccc1	/	/	/	.	/	/
O=S(=O)(/N=C(/Nc1cccc2ccccc12)c1ccccc1)c1ccc(Br)cc1	/	.	.	/	.	4.1µM
SMILES	LASV entry inh	HCMV inh	Pf growth 48h	Marburg entry inh	HCV inhibitor	Pf growth 96h
Cc1c(-c2ccc(Cl)cc2)c(=O)oc2c(CN3CCOCC3)c(O)ccc12	.	?	/	/	/	/
Cc1ccccc1N1CCN(C2=NC(=O)/C(=C\c3cccs3)S2)CC1	.	.	?	.	?	10µM
COc1ccc(CCNC(=O)CCS(=O)(=O)c2cc3c(cc2Cl)NC(=O)CO3)cc1OC	.	.	/	/	/	/
CC(C)N(C(=O)[C@H]1CC(CC(=O)NCCC2=CCCCC2)C(=O)N2CCc3c([nH]c4ccccc34)[C@]12C)C(C)C (stereo partly drawn)	/	.	/	/	0.56µM	/
CCOP(=O)(OCC)c1nc(-c2cccc3ccccc23)oc1NCc1ccccc1	.	.	?	?	.	?
COc1ccc(CCNC(=S)NCCc2ccc(OC)c(OC)c2)cc1OC	?	.	6.6µM	?	?	13µM
COc1cc(OC)c(N(C)C(=O)c2sc3nc4n(c(=O)c3c2C)CCCC4)cc1Cl	.	.	/	/	/	/
CCOCCCNC(=O)CCCOc1ccccc1	.	.	.	.	.	4.7µM
NC(N)=N/N=C/c1ccc(OCc2ccccc2)c(OCc2ccccc2)c1	?	-103	0.52µM	?	?	?
O=C(OCC(=O)N1CCc2ccccc21)c1ccccc1	?	.	.	.	?	.
CCOC(=O)c1ccc(NC(=S)NCCc2ccc(OC)c(OC)c2)cc1	.	.	?	.	.	10µM
O=C(CSCC(=O)N1CCN(c2ccccc2)CC1)Nc1nc(-c2ccc(Cl)s2)cs1	/	.	?	.	6.3µM	?
CCN(CC)c1nc(-c2ccccc2)nc2ccccc12	.	-63	.	?	11µM	?
CN(CCOc1ccc(Cl)cc1)C(=O)c1cccc(S(=O)(=O)N2CCN(Cc3ccccc3)CC2)c1	/	?	/	/	2.51µM	/
Cc1c(C(=O)NCc2cccnc2)sc2nc(-c3ccccc3)cn12	/	.	?	/	.	?
CN1CCC(=O)N([C@H](CSc2ccc(Br)cc2)Cc2ccccc2)CC1	/	.	9.28µM	/	?	3.29µM
COc1cc(CNc2ccc3[nH]c(=O)[nH]c3c2)cc(Cl)c1OCc1ccccc1F	.	?	/	?	/	/
CC(=O)OC1CC(OC2C(O)CC(OC3C(O)CC(OC4CCC5(C)C(CCC6C5CCC5(C)C(C7=CC(=O)OC7)C(O)CC65O)C4)OC3C)OC2C)OC(C)C1OC1OC(CO)C(O)C(O)C1O (stereo not drawn)	?	-100.8	/	0.178µM	?	/
Cc1ccc(CNC(=O)c2cc(C)nc3c2c(C)nn3-c2ccc(C)cc2)cc1	.	.	/	/	/	/
COC(=O)[C@@]12CCCN1[C@H](c1ccc(-c3ccc(OC)cc3)c(OC)c1)[C@@H]1C(=O)N(C)C(=O)[C@@H]12	/	.	13µM	/	?	12µM
CCCCCCCC1=Cc2ccccc2C(C(C(=O)OC)C(=O)OC)N1C(=O)OC (stereo not drawn)	/	/	/	.	/	/
COc1ccc(C(C(=O)NC(C)(C)C)N(C(=O)CNC(=O)c2cccs2)c2ccc(C(C)C)cc2)cc1OC (stereo not drawn)	.	.	11.7µM	?	.	8.28µM
O=C(N/N=C/c1ccccc1[N+](=O)[O-])c1ccc(CN2CCOCC2)cc1	.	.	.	.	.	9.3µM
COc1ccc(Nc2nnc(SCC(=O)N3CC(=O)Nc4ccccc43)s2)cc1	.	.	?	.	.	2.3µM
Cc1nonc1CN(C)C(=O)CC1C(=O)NCCN1Cc1cccc(C(F)(F)F)c1 (stereo not drawn)	.	.	.	.	?	10µM
